High-throughput results from PubChem.
In the library only some 2.8% were active in any assay of this set; here they are far more common.
D3 ag = qHTS of D3 Dopamine Receptor Agonist: qHTS. D3R DiscoveRx beta-arrestin cells, luminescence, 90 min. max activation, %. actives 0.58% (n = 410,000); in the data active = max activation above about 30%; note: 0% is about no effect
Target sequence (P35462 whole entry, looked up): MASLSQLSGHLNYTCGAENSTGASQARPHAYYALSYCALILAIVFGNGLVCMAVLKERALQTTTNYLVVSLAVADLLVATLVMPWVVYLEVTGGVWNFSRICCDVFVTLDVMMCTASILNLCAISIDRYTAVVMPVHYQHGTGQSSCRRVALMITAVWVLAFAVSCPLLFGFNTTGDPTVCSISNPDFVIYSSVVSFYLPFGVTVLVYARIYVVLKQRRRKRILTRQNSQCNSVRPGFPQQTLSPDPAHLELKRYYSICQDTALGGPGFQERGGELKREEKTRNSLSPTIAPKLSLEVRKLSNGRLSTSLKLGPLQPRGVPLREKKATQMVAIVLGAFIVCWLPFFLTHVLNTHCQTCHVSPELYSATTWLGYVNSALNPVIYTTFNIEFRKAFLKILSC
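Agonist mode: compounds and dopamine controls were applied to plated cells for 90 min at 37 degrees C after an overnight attachment at 1500 cells/well. Luminescent read-out followed 30 - 60 minutes at room temperature with DiscoveRx detection reagent.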
D3 antag = qHTS of D3 Dopamine Receptor Antagonist: qHTS | D3R cells, DiscoveRx beta-arrestin luminescence, antagonist mode; hits give low values | max response, negative = inhibition, % | D(3) dopamine receptor (Homo sapiens), P35462 | actives 2.5% (n = 360,000) | AID 652054, 2013; in the data active = max response below about -50%; inconclusive = no clear call, values can overlap the other calls; note: % is set by controls: 0 for no effect and ±100 for the full control effect
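Cells plated overnight at 1500 cells/well, then exposed to library compounds with dopamine controls for 90 minutes at 37 degrees C. DiscoveRx reagent added for 30–60 minutes at room temperature; luminescence read, quantitative HTS format.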
MBNL1-CUG inh = qHTS Assay for Inhibitors of MBNL1-poly(CUG) RNA binding | Muscleblind-like protein 1 (Homo sapiens), Q9NR56 | TR-FRET MBNL1-His/biotin-(CUG)12 binding, 665/545 ratio | AID 2675, 2010 | actives 0.036% (n = 280,000) | Potency, µM (top dose mostly 57.5 µM), for inactives: top-dose activity change, negative = inhibition, hits mostly inhibitors; active = well fitted inhibition curve with a large enough effect in the signal ratio, with a control signal flat, not every such curve was filed as active; inconclusive = small, poorly fitted or top-dose-only effect, or effect the other way, or a change in a side signal; inactive = no such curve, though single readings can be large or run the other way; the % refers to the signal ratio; note: potency is the fitted concentration of half-maximal effect; % is set by controls: 0 for no effect and ±100 for the full control effect
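His-tagged MBNL1 binding to biotinylated (CUG)12 RNA was measured by TR-FRET using terbium anti-His antibody (0.055 ng/ul final) and streptavidin-XL665 (5 nM final). Compounds were titrated 92 nM to 58 uM; 60 min at room temperature.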
PTHR1 ag = qHTS for PTHR1 Agonists: Primary Screen | HEK293 GP2 PTHR1 cells, GloSensor cAMP luminescence, 1 h | Potency, µM (doses to about 115 µM), without a hit: top-dose activation, hits mostly activators | actives 0.075% (n = 410,000); note: potency is the fitted concentration of half-maximal effect; nearly all actives have a fitted effect of over 55% in size
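HEK-293-derived GP2 cells expressing PTHR1 and a GloSensor cAMP reporter, 3,000/well, plated overnight, given luciferin plus IBMX (each 0.5 mM as added) for 1 h at 37 °C, then compound for 1 h at 37 °C. Luminescence was read after 15 min at room temperature.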
CBFb-RUNX1 inh = qHTS Assay for Compounds Blocking the Interaction Between CBF-beta and RUNX1 for the Treatment of Acute Myeloid Leukemia; Runt-related transcription factor 1 (Homo sapiens) + Core-binding factor subunit beta …; AlphaScreen CBFb-His/RUNX1-biotin binding, biochemical; Potency, µM (top dose mostly 59.8 µM), without a hit: at the top dose activity, negative = inhibition, hits mostly inhibitors; 230,000 tested, under 10 active; AID 1477, 2009; note: % of control where 0% means no effect
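Compounds were screened at multiple concentrations against a preformed CBF-beta(His)/RUNX1(biotin) complex (30 nM of each) for 15 min at room temperature, followed by 90 min with nickel and streptavidin beads and AlphaScreen reading.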
Integrin act MD = qHTS for Activators of Integrin-Mediated Alleviation for Muscular Dystrophy; alpha7betagal myoblasts, beta-gal FDG fluorescence, 48 h; Potency, µM (doses to about 38.3 µM), inactives show at the highest dose activation, most hits filed as activators; actives 0.064% (n = 350,000); AID 624291, 2012;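 note: potency is the fitted concentration of half-maximal effect; 100% = response of the positive control SU9516; nearly all actives have a fitted effect of over 60% in size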
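alpha7betagal+/- myoblasts (passage 13, 250/well) treated 48 h at 37C with compounds at 1:260 dilution of DMSO stock. Lysed, then beta-galactosidase activity read as FDG fluorescence (ex 480/em 540) after 30 min, with pre-read for autofluorescence.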
* hit, by the source's call; i = inactive; ? = inconclusive; / = not tested or not shown; [ ] = remark or other dose. Unless noted, calls come from the whole dose curve; as a rule, active = well fitted curve in the direction sought with a large enough effect; inconclusive = small, poorly fitted or top-dose-only effect, or another doubt; inactive = no such curve, though single readings can be large; an effect the other way counts as inactive or inconclusive.

SMILES | D3 ag | D3 antag | MBNL1-CUG inh | PTHR1 ag | CBFb-RUNX1 inh | Integrin act MD
COc1ccc(C(=O)N/N=C(\c2ccccc2)c2ccccn2)cc1 | -13 | -56* | / | i | 0% | -44%
CC1=NN(c2nc(N)nc(/C(C#N)=C/c3ccc([N+](=O)[O-])o3)n2)C(C)(C)C1 | -7 | -61* | / | i | / | -30%
CN1CCC(=C2c3ccccc3CCc3cccnc32)CC1 | -25 | / | / | / | / | /
COc1ccc(S(=O)(=O)N2CCCCC2c2cc(C(=O)N3CCOCC3)no2)cc1 (stereo not drawn) | -7 | -96* | / | -9% | / | /
Cc1c(C(=O)NCc2cccc(C(F)(F)F)c2)sc(=O)n1Cc1cccc(F)c1 | -9 | -52* | / | i | / | /
CCCCNC(=O)NC12CC3CC(CC(C3)C1)C2 | -3 | -4 | 3% | -8% | 10% | 4%
Cc1ccc(OCC(=O)NNC(=O)C2CCN(c3ncnc4sc(C)c(C)c34)CC2)cc1 | 37* | 20 | / | -25% | / | 5%
S=c1[nH]nc(-c2cccnc2)n1Cc1ccccc1 | -7 | -53* | -1% | i | 0% | 1%
COc1ccc(C(CNC(=O)c2cccc(S(=O)(=O)Nc3ccccc3OC)c2)N2CCCC2)cc1 (stereo not drawn) | -31 | -65* | / | i | / | -30%
CC1(C)CC(=O)C(N=Nc2cccc([N+](=O)[O-])c2)=C(O)C1 | -18 | -67* | ? | -12% | 4% | -22%
O=c1[nH]c(=S)[nH]c2c1C(c1cccc(C(F)(F)F)c1)OC(CCc1ccccc1)C2 (stereo not drawn) | -6 | -71* | / | i | / | /
CC1(C)N=C(N)N=C(N)N1c1ccc(Cl)cc1 | 0 | / | / | / | / | /
OCCC1CN(Cc2cccn2-c2cccnc2)CCN1C1CCCC1 (stereo not drawn) | -4 | -21 | 6% | -4% | 0% | 2%
Cc1ccc(/C=C/C(=O)c2ccc([N+](=O)[O-])o2)cc1 | -16 | -62* | / | -12% | / | 0%
COc1ccc(/C=C/C(=O)OCC(=O)Nc2ccc(N3CCOCC3)cc2)cc1OC | -3 | -7 | 12% | -13% | 5% | -15%
Oc1c(Cl)cc(Cl)c2cccnc12 | -8 | -61* | 15% | -24% | ? | -21%
COc1ccccc1NC(=O)CSC(N)=O | 4 | -107* | -1% | -3%[57.5 µM] | 1% | -12%
COC(=O)c1ccccc1NC(=O)NC1CCN(Cc2ccccc2)CC1 | -33 | -93* | 0% | i | 2% | 13%
N[C@@H](CSCCCO)C(=O)O | -18 | / | / | / | / | /
CCCCNC(=S)N/N=C1\C(=O)c2cccc3cccc1c23 | -5 | 22 | -6% | 1%[57.5 µM] | 2% | -8%
Cc1ccc(CN(C(=O)COc2ccc(C(C)C)cc2)C2CCS(=O)(=O)C2)o1 (stereo not drawn) | -16 | / | / | i | / | /
CCOC(=O)Cc1ccc(NC(=O)N2CC(CC)Oc3ccccc32)cc1 (stereo not drawn) | 6 | / | / | i | / | /
CCCc1cc(=O)oc2c(CN3CCN(C)CC3)c(O)ccc12 | 32* | 5 | 4% | i | / | 15%
CC(=O)Oc1c(Cl)c(N2CCOCC2)c(OC(C)=O)c2ccccc12 | -2 | 16 | 13% | -28% | 1% | -37%
